Measurements: PubChem BioAssay (NCI)
This is part of a sample that, as a whole, favours compounds with a hit. Of some 79,000 tested, about 15% had one in any assay. Values without a mark were called inactive. Activity calls are given as the source filed them. Cut-off read from the data, not from the text of the source: active = growth inhibition above about 70%; inactive = the rest.

Tests used:
[1] = NCI Yeast Anticancer Drug Screen. Data for the rad50 strain (AID 155);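 note: 0% = growth of vehicle-only cultures of the same strain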; settings: S. cerevisiae rad50 strain growth inhibition, stronger effect = higher value
Method in brief: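 DNA repair mutant yeast, compound exposure, growth read-out; inhibition is taken relative to vehicle.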

[2] = NCI Yeast Anticancer Drug Screen. Data for the mec2-1 strain (AID 157); settings: S. cerevisiae mec2-1 strain, stronger effect = higher value
Method in brief: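 Each compound was tested on mec2-1 yeast, a strain altered in DNA damage repair or cell cycle control. Growth inhibition is reported relative to vehicle.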

[3] = NCI Yeast Anticancer Drug Screen. Data for the sgs1 mgt1 strain (AID 161);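 note: 0% = growth of cultures given vehicle only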; settings: S. cerevisiae sgs1 mgt1 strain, stronger effect = higher value
Method in brief: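 Mutant yeast exposed to compound; growth scored against vehicle-only wells.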

[4] = NCI Yeast Anticancer Drug Screen. Data for the cln2 rad14 strain (AID 165);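 note: 0% = growth equal to vehicle treated cultures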; settings: S. cerevisiae cln2 rad14 strain, stronger effect = higher value
Method in brief: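 Test compounds were added to cln2 rad14 yeast cultures; inhibition of growth was then determined by comparison with vehicle treatment.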

[5] = NCI Yeast Anticancer Drug Screen. Data for the bub3 strain (AID 167); settings: S. cerevisiae bub3 mutant strain, stronger effect = higher value
Method in brief: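 In this screen, a yeast mutant lacking normal mitotic checkpoint function is challenged with compound. Relative growth versus vehicle gives the inhibition value.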

[6] = NCI Yeast Anticancer Drug Screen. Data for the mlh1 rad18 strain (AID 175); settings: S. cerevisiae mlh1 rad18 strain growth inhibition, stronger effect = higher value
Method in brief: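 Inhibition values reflect reduced growth of mutant yeast versus vehicle-treated controls following compound exposure; the mutations affect DNA damage repair.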

[7] = at 5.0 µM (retest, dose inferred, filed as 0.5)
[8] = at 50.0 µM (retest, dose inferred, filed as 5.0)

Compound | growth inhibition [1, 7] | growth inhibition [1, 8] | growth inhibition ([1]; at 50.0 µM) | growth inhibition [2, 7] | growth inhibition [2, 8] | growth inhibition ([2]; at 50.0 µM) | growth inhibition [3, 7] | growth inhibition [3, 8] | growth inhibition ([3]; at 50.0 µM) | growth inhibition [4, 7] | growth inhibition [4, 8] | growth inhibition ([4]; at 50.0 µM) | growth inhibition [5, 7] | growth inhibition [5, 8] | growth inhibition ([5]; at 50.0 µM) | growth inhibition [6, 7] | growth inhibition [6, 8] | growth inhibition ([6]; at 50.0 µM)
O=[N+]([O-])c1ccc(CSSCc2ccc([N+](=O)[O-])cc2)cc1 | 5% | 18% | 18.5% | 9% | 39% | 16.7% | 21% | 49% | 41.5% | -3% | 36% | -18.2% | 26% | 66% | 72.5% (active) | 10% | 49% | 28%
C=CCOCCC(=O)OCC=C | 0% | -2% | 7% | 1% | 0% | 40.4% | 1% | -1% | 15.9% | -1% | 0% | 72.2% (active) | -2% | -1% | 67.4% | -1% | -1% | 70.8% (active)
COc1cc(C2c3cc4c(cc3[C@@H](Nc3cccc(O)c3)C3COC(=O)[C@H]23)OCO4)cc(OC)c1O (stereo not given in full) | 96% (active) | 97% (active) | 85% (active) | 96% (active) | 98% (active) | 90.7% (active) | 28% | 97% (active) | 88.5% (active) | 33% | 90% (active) | 88.8% (active) | 21% | 93% (active) | 87.7% (active) | 94% (active) | 97% (active) | 87% (active)
Brc1ccc2[nH]c3nc4ccc5ccccc5c4nc3c2c1 | 2% | 1% | -2.35% | 3% | 1% | 20.8% | 0% | 0% | 7.15% | 6% | -1% | 71% (active) | 6% | 0% | 12.4% | 6% | 2% | -3.25%
CCCCCCCCCCCCCCCCS(=O)(=O)Cl | 40% | 96% (active) | 61.5% | 46% | 98% (active) | 32.2% | 57% | 77% (active) | 59.8% | 31% | 73% (active) | -6.35% | 69% | 78% (active) | 46.7% | 43% | 99% (active) | 53.8%
O=[N+]([O-])c1ccc2c(c1)/C(=C/c1ccc(O)cc1)c1ccccc1-2 | 9% | 86% (active) | 88.3% (active) | 1% | 82% (active) | 88.8% (active) | 2% | 82% (active) | 91.3% (active) | -2% | 84% (active) | 86.8% (active) | -2% | 85% (active) | 88.6% (active) | 6% | 83% (active) | 88.8% (active)
S=c1[nH]c2cc(-c3ccccc3)ccc2o1 | 63% | 98% (active) | 64.2% | 37% | 98% (active) | 53.1% | 17% | 72% (active) | 78% (active) | 52% | 65% | 47.1% | 19% | 52% | 52% | 51% | 98% (active) | 47.8%
O=C1OC(OCC#CCOC2OC(=O)C(Cl)=C2Cl)C(Cl)=C1Cl (stereo not given) | 37% | 99% (active) | 99.4% (active) | 28% | 99% (active) | 99.7% (active) | 46% | 100% (active) | 99.3% (active) | 28% | 99% (active) | 97.8% (active) | 26% | 99% (active) | 98.3% (active) | 46% | 99% (active) | 99.5% (active)
c1ccc(-c2ccc(-c3cnc(-c4ccc(-c5ccccc5)cc4)o3)cc2)cc1 | 4% | 30% | 90.2% (active) | 3% | 46% | 53.4% | 1% | 66% | 93% (active) | -1% | 42% | 41.1% | 8% | 31% | 93.2% (active) | -6% | 64% | 92.8% (active)
CN(C)[C@H]1CC[C@H]2[C@@H]3CCC4C[C@@H](NC(=O)NC(Cc5ccccc5)c5nccs5)CC[C@]4(C)[C@H]3CC[C@]12C (stereo not given in full) | 4% | 4% | 67.5% | -16% | -16% | 63.9% | -11% | -11% | 63.5% | -16% | -16% | 47.9% | -17% | -17% | 65.9% | -21% | -21% | 59%
